{"source": "ChEMBL document CHEMBL3988442", "about": "“University of Dundee, Small-Polar-MMV Screening Library” (2021)", "note": "Screen size: about 48,000 compounds; about 13,000 (27%) showed an effect of 50% or more. The list shows a part of the results."}
{"test_system": "Wolbachia pipientis", "assay": "Anti-Wolbachia Cell-Based Screen", "format": "functional", "parameters": "scale not given: in the data most compounds retested in dose-response had high values", "conditions": "5 µM", "units": {"Percent Effect": "%"}}
{"smiles": "COc1ccc(OC2CCN(C(=O)C(C)Cn3cccn3)CC2)cc1", "note": "(stereo not drawn)", "Percent Effect": -7.925}
{"smiles": "Cc1ccccc1CSc1nc(=O)n(CCO)c2c1CCC2", "Percent Effect": 18.09}
{"smiles": "CCOC(C)c1noc(CN2CCN(Cc3cccnc3)CC2)n1", "note": "(stereo not drawn)", "Percent Effect": -3.385}
{"smiles": "COc1cccc(C(=O)N2CCN(C(=O)CCn3ccnc3)CC2)c1", "Percent Effect": -2.961}
{"smiles": "COc1cccc2c1OCC(C(=O)NCCc1nc3c(s1)CCC3)C2", "note": "(stereo not drawn)", "Percent Effect": 3.483}
{"smiles": "COCCCNC(=O)c1c(C)noc1C(C)C", "Percent Effect": 99.64}
{"smiles": "CSc1nccc(N2C[C@@H]3CC[C@H](C2)N(CC2CCC2)C3=O)n1", "Percent Effect": 23.13}
{"smiles": "Cc1cccc2c1nc1n2[C@@H](CNC2CCCCC2)COC1", "Percent Effect": -2.586}
{"smiles": "O=C(O)C(F)(F)F.O=C(O)C(F)(F)F.O=C(O)C(F)(F)F.c1cncc(CN2CCCC3(COCCN(c4cnccn4)C3)C2)c1", "note": "(stereo not drawn)", "Percent Effect": -4.353}
{"smiles": "Cc1nn(C)c(C)c1OCC(=O)N1CCC(O)(C(F)(F)F)CC1", "Percent Effect": -15.17}
{"smiles": "CCC(C)C(=O)NCc1cccc(N2CCCCC2=O)c1", "note": "(stereo not drawn)", "Percent Effect": -5.78}
{"smiles": "Cc1cnn(CCNCC(=O)NC2(C#N)CCCC2)c1", "Percent Effect": 1.433}
{"smiles": "COCc1ncn2c1CN(S(=O)(=O)c1cccc(F)c1)CC2", "Percent Effect": -3.986}
{"smiles": "Cc1ccc(CN2CC[C@H]3CO[C@H](CN4CCCC4)[C@H]3C2)o1.O=C(O)C(F)(F)F.O=C(O)C(F)(F)F", "Percent Effect": -21.11}
{"smiles": "Cc1ccc(-c2ncc(CNc3cnccc3CO)s2)cc1", "Percent Effect": -6.325}
{"smiles": "COc1nn(C)c2c1CCCN(C(=O)c1cscn1)C2", "Percent Effect": 93.39}
{"smiles": "O=C(NCCCn1cnnc1)C1CCCN(C2CCCC2)C1", "note": "(stereo not drawn)", "Percent Effect": 8.155}
{"smiles": "CNC(=O)NCC(CO)Cc1ccccc1OC(F)(F)F", "note": "(stereo not drawn)", "Percent Effect": 119.9}
{"smiles": "CC[C@H](C)[C@H](N)C(=O)Nc1nc(-c2cnc(N(C)C)nc2)cs1", "Percent Effect": 89.2}
{"smiles": "COc1ccccc1OC1CCN(C(=O)c2c[nH]c(=O)[nH]c2=O)CC1", "Percent Effect": -1.274}
{"smiles": "COc1ccccc1CC1CCCN(C(=O)c2cc[nH]n2)C1", "note": "(stereo not drawn)", "Percent Effect": 10.34}
{"smiles": "Cc1nn(C)cc1-c1ccnc(N2CCN(c3cnccn3)CC2)n1", "Percent Effect": 17.52}
{"smiles": "Cc1nn(C)c2nc(N3CCNC(=O)C3C(C)C)sc12", "note": "(stereo not drawn)", "Percent Effect": -3.724}
{"smiles": "Cc1ccc(C(=O)NCC2CCCCO2)c(=O)[nH]1", "note": "(stereo not drawn)", "Percent Effect": 8.158}
{"smiles": "C=C(C)CN(CC)C(=O)c1cc(F)ccc1N1CCN(C)CC1", "Percent Effect": 106.7}
{"smiles": "COc1ccc(-n2ccc(C(=O)NCCN3CCC(C)CC3)n2)cc1", "Percent Effect": 99.65}
{"smiles": "CNS(=O)(=O)c1cc(C(=O)N2CCCCCC2CC(C)C)co1", "note": "(stereo not drawn)", "Percent Effect": 3.036}
{"smiles": "CSCCC(=O)N1C[C@@H](C)[C@](O)(C(C)C)C1", "Percent Effect": 109.4}
{"smiles": "Cc1nc2c(cc1C(=O)O)CCN(CC1CC1)CC2.O=C(O)C(F)(F)F.O=C(O)C(F)(F)F", "Percent Effect": -6.324}
{"smiles": "O=C(N1CCCC1)N1CCOCC2(CCN(Cc3cccs3)C2)C1.O=C(O)C(F)(F)F", "note": "(stereo not drawn)", "Percent Effect": 119.1}
{"smiles": "CC(C)(C)C(=O)N1C[C@@H]2COC[C@]2(c2nnc(C3CC3)o2)C1", "Percent Effect": 1.473}
{"smiles": "CCCN1CCCn2nc(CNC(=O)CC(C)n3ccnc3C)cc2C1", "note": "(stereo not drawn)", "Percent Effect": -9.141}
{"smiles": "CC(C(=O)N1CCc2sccc2C1)N1CCC(N2CCCC2)CC1", "note": "(stereo not drawn)", "Percent Effect": -24.52}
{"smiles": "Cc1nn(C)c(Cl)c1C1CCCN1CC(=O)NCc1ccco1", "note": "(stereo not drawn)", "Percent Effect": 93.09}
{"smiles": "COc1cncc(N2CCN(Cc3cccn3C)CC2)n1", "Percent Effect": -11}
{"smiles": "O=C(CCOCC(F)(F)F)N1CCCC(n2ccnc2)C1", "note": "(stereo not drawn)", "Percent Effect": 105.8}
{"smiles": "CC(C)C[C@H](N)C(=O)N1CCSc2ccccc2C1.Cl", "Percent Effect": 104.5}
{"smiles": "Cc1cc(C)c(CNC(=O)N2CCN(c3ncccn3)CC2)c(=O)[nH]1", "Percent Effect": -5.06}
{"smiles": "Cc1cccc(N2CCOCC3(C2)CN(c2cncnc2)C(=O)CO3)n1", "note": "(stereo not drawn)", "Percent Effect": 105.8}
{"smiles": "CN(C)CC1CN(Cc2coc(-c3ccccc3Cl)n2)CCO1", "note": "(stereo not drawn)", "Percent Effect": -0.3444}
{"smiles": "Cc1cc(CN(C)C(=O)C2CCCN(C(=O)c3ccc(Cl)cc3)C2)no1", "note": "(stereo not drawn)", "Percent Effect": -5.924}
{"smiles": "O=C(O)C(F)(F)F.O=C1COC2(COCCN(c3ccccn3)C2)CN1c1cccc(F)c1", "note": "(stereo not drawn)", "Percent Effect": -5.368}
{"smiles": "COC(C)(C)C(=O)N[C@H]1CN(c2nccnc2N(C)C)C[C@@H]1C(C)C", "Percent Effect": 9.529}
{"smiles": "Cc1ccc(N2CCC3(CCN(Cc4csc(C)n4)CC3)CC2)nn1", "Percent Effect": -10.89}
{"smiles": "CN(C)Cc1nn(C)c2c1CCN(C(=O)CC1CC1)C2.O=C(O)C(F)(F)F", "Percent Effect": 5.365}
{"smiles": "Cc1cc(C)cc(N(CCC#N)C(=O)CN2CCCC2c2cccs2)c1", "note": "(stereo not drawn)", "Percent Effect": -27.93}
{"smiles": "C[C@H](NC(=O)C1(N(C)Cc2ccccc2)Cc2ccccc2C1)C(N)=O", "Percent Effect": -2.365}
{"smiles": "CC(=O)N1CCC(N2CCOC[C@H]2c2nc(C(C)(C)C)c[nH]2)CC1", "Percent Effect": -20.09}
{"smiles": "Cc1n[nH]c(C)c1CCNC(=O)Nc1ccc(S(C)(=O)=O)cc1", "Percent Effect": 3.499}
{"smiles": "CC(=O)N1CCN(CC(N)=O)CC(COc2ccccc2)C1", "note": "(stereo not drawn)", "Percent Effect": 106.5}
{"smiles": "CCC(CCNCc1cnc(C2CCC2)s1)N1CCCC1=O", "note": "(stereo not drawn)", "Percent Effect": 3.115}
{"smiles": "CCNC(=O)Cc1ccc(-c2cccc3c2CCNC3)cc1", "Percent Effect": 110.7}
{"smiles": "CCOCC1CCN(C(=O)Nc2ccc(-c3csnn3)cc2)C1", "note": "(stereo not drawn)", "Percent Effect": -10.06}
{"smiles": "CN(CCOCC1CC1)C(=O)Cn1cccc(C(F)(F)F)c1=O", "Percent Effect": 10.84}
{"smiles": "CCS(=O)(=O)N1C[C@@H](O)[C@H](N(C)Cc2ccc(F)cc2)C1", "Percent Effect": 127.5}
{"smiles": "CNc1cc(C)nc(N2CCC3(CC2)[C@H](O)C[C@@H]3OCCO)n1", "Percent Effect": 4.937}
{"smiles": "Cc1cccc(N2CCN(c3ccn4c(=O)[nH]nc4n3)CC2)c1C", "Percent Effect": -10.93}
{"smiles": "O=C(c1ccco1)N1Cc2cnn(CC3CC3)c2C(COCC2CC2)C1", "note": "(stereo not drawn)", "Percent Effect": 105.1}
{"smiles": "Cc1occc1C(=O)Nc1cccc(C(=O)OCC2CCCN2)c1.Cl", "note": "(stereo not drawn)", "Percent Effect": -3.308}
{"smiles": "O=C(CCCn1cncn1)N1CCC2(CCCN(CC3CC3)C2=O)C1", "note": "(stereo not drawn)", "Percent Effect": 15.06}
{"smiles": "O=C(c1cnc(-c2ccco2)s1)N1CCCC1Cn1cccn1", "note": "(stereo not drawn)", "Percent Effect": -5.367}
{"smiles": "Cc1nn(CCO)c(C)c1CNC1CCc2c(F)cccc21", "note": "(stereo not drawn)", "Percent Effect": 1.037}
{"smiles": "CSc1ccc(C(=O)C2CCCN(C(=O)CCn3cnnn3)C2)cc1", "note": "(stereo not drawn)", "Percent Effect": 95.72}
{"smiles": "CCc1ncc(C(=O)N2CCCC(c3nccn3CCOC)C2)cn1", "note": "(stereo not drawn)", "Percent Effect": -9.089}
{"smiles": "COCCN1C[C@H]2CC[C@@H]1CN(C(=O)c1ccc(Cl)cc1)C2", "Percent Effect": 3.109}
{"smiles": "CCc1c(C)nc2n(c1=O)CC(C(=O)Nc1nccs1)CS2", "note": "(stereo not drawn)", "Percent Effect": 17.24}
{"smiles": "CSc1ccc(NC(=O)Nc2ccc3c(c2)N(S(C)(=O)=O)CC3)cc1", "Percent Effect": -6.619}
{"smiles": "Cl.c1cnc(Nc2cncc(C3CCCN3)n2)cn1", "note": "(stereo not drawn)", "Percent Effect": 154.6}
{"smiles": "CC(C)(C)S(=O)(=O)CCNC1CSCCc2ccccc21", "note": "(stereo not drawn)", "Percent Effect": 8.355}
{"smiles": "COc1ccc(CNCc2cn(C)nc2C)cc1", "Percent Effect": 122.7}
{"smiles": "O=C(O)C(F)(F)F.O=C(O)C(F)(F)F.O=C(c1c[nH]cn1)N1CCC(F)(F)C2(CCN(c3ccccn3)C2)C1", "note": "(stereo not drawn)", "Percent Effect": 6.098}
{"smiles": "Cc1ncccc1NC(=O)[C@@H]1CCO[C@@H]2CCN(c3ccncn3)C[C@H]21", "Percent Effect": 113.9}
{"smiles": "CCOc1ccccc1C(=O)N1CCCC1c1ncc2c(n1)CCNC2.Cl", "note": "(stereo not drawn)", "Percent Effect": 7.885}
{"smiles": "CN(Cc1nncn1C)C(=O)c1cc(COc2ccccc2)[nH]n1", "Percent Effect": -18.45}
{"smiles": "COCCOc1ccc(NC(=O)C2CCCN(C(N)=O)C2)cn1", "note": "(stereo not drawn)", "Percent Effect": -6.192}
{"smiles": "CN(CCC(C)(C)O)C(=O)C1CCC(=O)N(Cc2ccc(Cl)cc2)C1", "note": "(stereo not drawn)", "Percent Effect": -7.945}
{"smiles": "Cc1ccc(C#N)c(N2CCC(c3nccn3CCN(C)C)CC2)n1", "Percent Effect": -3.51}
{"smiles": "CNC(=O)CCNC(=O)c1ccccc1N1CCOCC1", "Percent Effect": -6.711}
{"smiles": "Cc1cccnc1CN(C)C(C(=O)O)c1ccc(-n2cccn2)cc1", "note": "(stereo not drawn)", "Percent Effect": -2.38}
{"smiles": "COc1ccc(CN2CCN(S(=O)(=O)c3cc(C(=O)O)cs3)CC2)cc1", "Percent Effect": 1.54}
{"smiles": "O[C@@H]1CN(CC2CC2)CC[C@H]1N1CCN(c2ccccc2F)CC1", "Percent Effect": 4.313}
{"smiles": "O=C(Nc1ccc(OC(F)F)cc1)N1CCC(c2nnc[nH]2)CC1", "Percent Effect": -4.065}
{"smiles": "CCC(C)NC(=O)CS(=O)(=O)Cc1cc(Cl)ccc1OC", "note": "(stereo not drawn)", "Percent Effect": 28.04}
{"smiles": "COc1ccccc1N1CCC(CNCc2cccc(C#N)c2)C1", "note": "(stereo not drawn)", "Percent Effect": -2.203}
{"smiles": "CS(=O)(=O)c1snnc1C1CCN(Cc2cccnc2)CC1", "Percent Effect": 133.5}
{"smiles": "CCc1nc(-c2cccc(C(=O)O)c2)no1", "Percent Effect": 110.9}
{"smiles": "CS(=O)(=O)N1C[C@H]2CCCN(Cc3ccsc3)[C@H]2C1.O=C(O)C(F)(F)F", "Percent Effect": -0.02998}
{"smiles": "CN(c1nc(Cn2cnccc2=O)cs1)C1CC1", "Percent Effect": 6.38}
{"smiles": "O=C(c1ccncc1F)N1CCOC(c2cccc(O)c2)C1", "note": "(stereo not drawn)", "Percent Effect": -9.281}
{"smiles": "CN1CCN(C(C)(C)CNC(=O)C2CCCN2S(C)(=O)=O)CC1", "note": "(stereo not drawn)", "Percent Effect": 10.51}
{"smiles": "Cn1cnc2c1CCN(CC(=O)N(Cc1ccsc1)C1CC1)C2", "Percent Effect": -10.64}
{"smiles": "CN(C)C(=O)CCC1CCCN(Cc2cccc(-c3ccccn3)c2)C1", "note": "(stereo not drawn)", "Percent Effect": 9.493}
{"smiles": "Cc1ccc(N2C[C@H](C)[C@]3(CCN(c4cccnc4)C3=O)C2)nn1.O=C(O)C(F)(F)F.O=C(O)C(F)(F)F", "Percent Effect": 82.56}
{"smiles": "CC(C(=O)Nc1ccc(C#N)cc1)N1CCc2ccccc21", "note": "(stereo not drawn)", "Percent Effect": -0.338}
{"smiles": "c1cncc(OC2CCN(CCn3cc4ccccc4n3)CC2)c1", "Percent Effect": 92.09}
{"smiles": "Cc1cc(C[S+]([O-])CC(=O)NCc2cccs2)no1", "note": "(stereo not drawn)", "Percent Effect": -0.248}
{"smiles": "COCCC(=O)N1CCN(CC2CC2)c2ncccc2C1", "Percent Effect": -45.17}
{"smiles": "COc1nccnc1N1CCN(Cc2cccc(C)c2)C(=O)C1", "Percent Effect": -1.846}
{"smiles": "O=C(NC1CCC(C(=O)N2CCSCC2)CC1)N1CCOCC1", "note": "(stereo not drawn)", "Percent Effect": -2.912}
{"smiles": "O=C(c1ccccc1-n1cccn1)N1CCCN(c2cccnn2)CC1", "Percent Effect": -6.198}
{"smiles": "COCC(=O)N1CCCC1c1cccc(C)c1C", "note": "(stereo not drawn)", "Percent Effect": 4.955}
{"smiles": "CCOC(=O)[C@]12CCCN(Cc3cccs3)C[C@H]1CN(C(C)=O)C2.O=C(O)C(F)(F)F", "Percent Effect": 93.24}
{"smiles": "Cc1ccc(-n2c(C)nnc2SCC(O)COCc2ccco2)cc1", "note": "(stereo not drawn)", "Percent Effect": -12.77}
